# Active and inactive are the calls of the source.
# Tests used:
# [1] = E. coli DRC41 culture turbidity changes, primary screen, E. coli filamentation inducer project, strain DRC41, OD650, 48 h (AID 1152);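 note: E. coli MC1000 strain DRC41 lacking acrAB efflux pump and sulA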; settings: E. coli DRC41 (acrAB sulA), higher = more signal, called active from +8 up or from −8 down
# [2] = small-molecule binders of probe aLefty1, primary screen, biochemical, small-molecule microarray, 635/667 nm fluorescence (AID 1153); settings: higher = more signal;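 note: score merges spot fluorescence with signal-to-noise ratio from the scanned slide images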
# [3] = PSAC antagonists in infected red cells, primary screen, cell-based, P. falciparum Indochina, OD700, 1 h (AID 1154); settings: P. falciparum Indochina infected RBC osmotic lysis, higher = more signal, called active from +8 up or from −8 down
# [4] = PSAC antagonists in infected red cells, primary screen, cell-based, P. falciparum Indochina, OD700, 2 h (AID 1155);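 note: lysis reports solute entry through the parasite surface anion channel PSAC; channel blockers reduce lysis of infected cells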; settings: P. falciparum Indochina infected erythrocytes, osmotic lysis OD700; higher = more signal, called active from +8 up or from −8 down
# [5] = osmotic lysis modulators in infected erythrocytes, primary screen, PSAC antagonist project, cell-based, P. falciparum Indochina, OD700, 3 h (AID 1156); settings: higher = more signal, called active from +8 up or from −8 down
# [6] = PSAC antagonists in infected red cells, primary screen, cell-based, P. falciparum Indochina, OD700, 18 h (AID 1157); settings: P. falciparum Indochina infected erythrocytes, osmotic lysis OD700, 18 h; higher = more signal, called active from +8 up or from −8 down
# [7] = modulators of S6 phosphorylation in cells, primary screen, cell-based, A549, cytoblot, luminescence, serum-stimulated (AID 1158); settings: A549 phospho-S6 cytoblot, 5 h, higher = more signal;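 note: serum-stimulated A549 lung adenocarcinoma cells; signal is phosphorylated S6 detected by cytoblot immunostaining with HRP secondary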
# [8] = target: NADPH oxidase 2 (Homo sapiens) (UniProt P04839); assay: NOX2-dependent H2O2 signal modulators, primary screen, NOX inhibitor project, cell-based, HEK293-NOX2, PMA-stimulated, Amplex Red fluorescence (AID 1159); settings: 45 min, higher = more signal, called active from +8 up or from −8 down; note: test concentration not given here
# Chain of NADPH oxidase 2 (Homo sapiens) (P04839 whole entry, looked up): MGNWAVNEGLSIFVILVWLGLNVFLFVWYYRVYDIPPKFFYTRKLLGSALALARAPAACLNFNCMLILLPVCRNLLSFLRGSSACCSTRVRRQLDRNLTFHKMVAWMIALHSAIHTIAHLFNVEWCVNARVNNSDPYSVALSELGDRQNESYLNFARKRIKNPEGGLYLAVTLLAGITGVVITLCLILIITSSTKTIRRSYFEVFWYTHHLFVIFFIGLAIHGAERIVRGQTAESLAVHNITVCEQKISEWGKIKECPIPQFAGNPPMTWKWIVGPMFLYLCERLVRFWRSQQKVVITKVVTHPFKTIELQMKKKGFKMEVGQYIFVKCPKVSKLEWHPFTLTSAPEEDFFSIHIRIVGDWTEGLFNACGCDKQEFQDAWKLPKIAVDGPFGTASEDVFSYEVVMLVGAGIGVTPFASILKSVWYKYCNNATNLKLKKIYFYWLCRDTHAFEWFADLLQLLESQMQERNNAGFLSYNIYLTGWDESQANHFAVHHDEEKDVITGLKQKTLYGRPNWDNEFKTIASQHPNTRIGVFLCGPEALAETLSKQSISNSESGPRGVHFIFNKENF
# [9] = target: NADPH oxidase 4 (Homo sapiens) (UniProt Q9NPH5); assay: NOX4-dependent H2O2 signal modulators, primary screen, NOX inhibitor project, cell-based, HEK293-NOX4, tetracycline-induced, Amplex Red fluorescence (AID 1160); settings: 45 min, higher = more signal, called active from +8 up or from −8 down
# Chain of NADPH oxidase 4 (Homo sapiens) (Q9NPH5 whole entry, looked up): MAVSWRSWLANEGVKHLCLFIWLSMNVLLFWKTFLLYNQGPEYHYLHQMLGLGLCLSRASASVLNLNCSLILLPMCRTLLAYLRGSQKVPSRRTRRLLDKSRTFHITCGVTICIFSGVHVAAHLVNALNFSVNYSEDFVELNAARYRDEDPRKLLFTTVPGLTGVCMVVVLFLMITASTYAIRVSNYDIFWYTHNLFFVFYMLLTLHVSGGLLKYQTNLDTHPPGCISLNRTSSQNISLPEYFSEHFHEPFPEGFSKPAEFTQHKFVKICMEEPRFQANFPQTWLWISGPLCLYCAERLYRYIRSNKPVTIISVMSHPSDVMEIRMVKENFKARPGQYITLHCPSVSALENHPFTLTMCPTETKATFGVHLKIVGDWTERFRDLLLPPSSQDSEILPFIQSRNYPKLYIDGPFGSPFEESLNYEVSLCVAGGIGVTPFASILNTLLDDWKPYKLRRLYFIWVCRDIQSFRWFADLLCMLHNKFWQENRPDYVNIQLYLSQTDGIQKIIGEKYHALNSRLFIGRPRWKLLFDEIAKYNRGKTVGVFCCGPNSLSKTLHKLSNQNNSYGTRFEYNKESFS
# [10] = target: NADPH oxidase 5 (Homo sapiens) (UniProt Q96PH1); assay: NOX5-dependent H2O2 signal modulators, primary screen, NOX inhibitor project, cell-based, HEK293-NOX5, Amplex Red fluorescence (AID 1161); settings: HEK293-NOX5, ionomycin, 45 min, higher = more signal
# Chain of NADPH oxidase 5 (Homo sapiens) (Q96PH1 whole entry, looked up): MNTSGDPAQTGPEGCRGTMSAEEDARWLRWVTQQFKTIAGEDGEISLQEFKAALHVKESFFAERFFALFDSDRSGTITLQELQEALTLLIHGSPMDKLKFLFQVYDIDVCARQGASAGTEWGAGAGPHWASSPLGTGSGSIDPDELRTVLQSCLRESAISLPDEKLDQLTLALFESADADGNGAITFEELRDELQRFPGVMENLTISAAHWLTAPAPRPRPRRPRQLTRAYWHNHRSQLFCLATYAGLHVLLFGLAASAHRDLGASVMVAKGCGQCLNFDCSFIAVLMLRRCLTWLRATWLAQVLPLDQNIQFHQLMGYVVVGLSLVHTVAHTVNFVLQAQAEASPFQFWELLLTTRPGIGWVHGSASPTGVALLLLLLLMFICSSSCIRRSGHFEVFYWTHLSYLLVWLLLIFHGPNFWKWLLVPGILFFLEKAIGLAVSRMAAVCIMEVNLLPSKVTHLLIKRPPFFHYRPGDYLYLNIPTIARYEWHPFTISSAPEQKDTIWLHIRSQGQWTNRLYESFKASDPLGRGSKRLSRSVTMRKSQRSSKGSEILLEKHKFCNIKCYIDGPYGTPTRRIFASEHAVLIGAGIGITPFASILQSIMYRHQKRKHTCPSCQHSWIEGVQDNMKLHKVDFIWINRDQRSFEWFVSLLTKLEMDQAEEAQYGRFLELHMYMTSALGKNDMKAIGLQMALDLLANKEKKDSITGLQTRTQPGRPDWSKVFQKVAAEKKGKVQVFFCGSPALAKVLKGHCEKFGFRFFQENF
# [11] = A549 cell viability effects, profiling panel, calcein-AM fluorescence, 48 h, basal (AID 1162); settings: higher = more signal; note: test concentration not given here
# [12] = adipocyte viability effects, profiling panel, cell-based, 3T3-L1 adipocytes, calcein-AM fluorescence, 48 h, basal (AID 1163); settings: 3T3-L1 adipocytes viability, higher = more signal; note: test concentration not given here
# [13] = HepG2 cell viability effects, profiling panel, calcein-AM fluorescence, 48 h, basal (AID 1164); settings: higher = more signal; note: test concentration not given here
# [14] = MM1S cell viability effects, profiling panel, calcein-AM fluorescence, 48 h, basal (AID 1165); settings: higher = more signal;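 note: viability of MM1S multiple myeloma cells under basal unstimulated conditions; test concentration not given here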
# [15] = basal RPMI8226 viability, no added stimulus, profiling panel, cell-based, calcein-AM fluorescence, 48 h, PK04 Diversity Set (AID 1166); settings: RPMI8226 myeloma viability, higher = more signal;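 note: cells grown under basal conditions without added stimulus; test concentration not given here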
# [16] = basal HepG2 mitochondrial membrane potential changes, profiling panel, cell-based, JC-1 fluorescence, 24 h, 100 nL compound (AID 1167); settings: higher = more signal; note: test concentration not given here
# [17] = basal 3T3-L1 adipocyte mitochondrial potential changes, profiling panel, cell-based, JC-1 fluorescence, 3T3-L1 adipocytes, 24 h, 100 nL compound (AID 1168); settings: JC-1 mitochondrial fluorescence, higher = more signal, called active from +8 up or from −8 down; note: test concentration not given here
# [18] = basal RPMI8226 mitochondrial membrane potential changes, profiling panel, cell-based, JC-1 fluorescence, 24 h, 100 nL compound (AID 1169); settings: RPMI8226 myeloma, JC-1 mitochondrial potential fluorescence, higher = more signal; note: test concentration not given here
# [19] = basal MM1S mitochondrial membrane potential changes, profiling panel, cell-based, JC-1 fluorescence, 24 h, 100 nL compound (AID 1170); settings: higher = more signal; note: test concentration not given here
# [20] = A549 lung cancer cell viability effects, profiling panel, resazurin fluorescence, 24 h, PK04 Diversity Set (AID 1171); settings: higher = more signal, called active from +8 up or from −8 down; note: test concentration not given here
SMILES,z-score [1],composite z-score [2],z-score [3],z-score [4],z-score [5],z-score [6],z-score [7],z-score [8],z-score [9],z-score [10],z-score [11],z-score [12],z-score [13],z-score [14],z-score [15],z-score [16],z-score [17],z-score [18],z-score [19],z-score [20]
COc1ccc([Si](C)(C)[C@H]2[C@H](CCn3cc([C@H](O)c4ccccc4)nn3)O[C@@]3(C(=O)N(c4ccccc4)c4ccccc43)[C@@H]2C)cc1,1.13 (inactive),0.0004,6.6 (inactive),1.67 (inactive),0.56 (inactive),1.23 (inactive),0.448,1.47 (inactive),1.3 (inactive),1.33,-0.13,0.885,-1.31,-0.54,-3.18,1.63,0.291 (inactive),-0.932,-0.794,-0.853 (inactive)
O=C1O[C@H](c2ccccc2)[C@H](c2ccccc2)N2[C@H]1[C@@H](C(=O)NC[C@H](O)c1ccccc1)[C@]1(C(=O)Nc3ccc(C#CCCO)cc31)[C@H]2c1ccccc1OCCO,0.631 (inactive),0.0752,2.45 (inactive),0.612 (inactive),0.478 (inactive),0.786 (inactive),0.288,2.14 (inactive),1.35 (inactive),1.6,-0.661,1.43,-1.12,-0.751,-1.41,-0.864,2.89 (inactive),-0.72,-0.341,1.86 (inactive)
[N-]=[N+]=NCc1ccccc1C[C@]1(C(=O)O)COC(c2ccc(OCCCO)cc2)=N1,0.0626 (inactive),0.118,5.11 (inactive),0.179 (inactive),1.56 (inactive),-0.315 (inactive),0.49,0.0988 (inactive),1.27 (inactive),0.641,0.608,-0.379,0.383,-0.175,0.345,-0.578,-0.634 (inactive),-0.285,-0.261,0.0946 (inactive)
C[C@H]1NC(=O)C([C@@H](C)OCc2ccccc2)NC(=O)[C@@]23C(=O)N[C@@H](Cc4ccccc4)C2[C@H](C)[C@@]2(C)O[C@H]2C3/C=C/C/C=C\CNC1=O (stereo not given in full),-0.009 (inactive),-0.0501,1.88 (inactive),0.58 (inactive),0.761 (inactive),0.427 (inactive),-0.104,-0.118 (inactive),-1.16 (inactive),-0.16,0.462,1.44,0.14,-0.0497,-0.23,0.817,0.346 (inactive),0.0911,0.607,-0.214 (inactive)
C=CCC(OC(C)=O)[C@@H]1[C@@H](N(Cc2ccc(-c3ccccc3)cc2)C(=O)c2ccc(-c3ccccc3)cc2)c2cc(OCCCO)ccc2N1C(=O)c1ccc2ccccc2n1 (stereo not given in full),0.803 (inactive),0.026,0.135 (inactive),0.078 (inactive),-0.452 (inactive),-0.033 (inactive),0.364,1.18 (inactive),1.33 (inactive),1.17,0.393,0.167,0.486,-0.265,-0.189,2.22,-0.124 (inactive),-0.742,-0.133,1.67 (inactive)
COCCCNC(=O)[C@@H]1c2ccccc2C(=O)N(C2CCCCC2)[C@H]1c1ccc(CO)cc1,0.416 (inactive),0.0839,0.794 (inactive),-0.0928 (inactive),0.65 (inactive),-0.51 (inactive),2.35,0.422 (inactive),-1.61 (inactive),-0.915,1.83,1.15,1.05,0.777,-0.559,2.49,-0.154 (inactive),0.107,-1.17,1.19 (inactive)
NC(=O)[C@@]1(CCS(=O)(=O)c2ccccc2)COC(c2ccc(OCCCO)cc2)=N1,1.05 (inactive),0.281,22.1 (active),4.56 (inactive),0.815 (inactive),0.939 (inactive),-0.192,-2.33 (inactive),-0.383 (inactive),-0.124,-0.339,-0.519,0.344,-0.0256,0.458,-0.522,-0.762 (inactive),-0.436,-0.942,-0.721 (inactive)
C=CCC(OC(C)=O)[C@@H]1[C@@H](N(Cc2cc3ccccc3o2)C(=O)c2ccc(-c3ccccc3)cc2)c2cc(OCCCO)ccc2N1C(=O)c1ccc2ccccc2n1 (stereo not given in full),0.803 (inactive),-0.0534,1.01 (inactive),0.698 (inactive),-0.44 (inactive),0.655 (inactive),-0.113,1.88 (inactive),-0.895 (inactive),1.66,0.704,0.242,1.43,0.479,-0.11,2.66,0.229 (inactive),-0.202,1.32,0.967 (inactive)
C=CC[C@]1(C(=O)NCCCOC)N=C(c2ccc(OCCCO)cc2)O[C@H]1c1ccccc1,0.898 (inactive),-0.0172,12.3 (active),0.912 (inactive),0.932 (inactive),0.643 (inactive),0.727,-2.35 (inactive),-0.164 (inactive),-0.87,0.0753,0.301,-1.1,-0.464,0.511,0.238,0.171 (inactive),-0.446,-0.607,1.32 (inactive)
COc1ccccc1CN1C(=O)c2ccccc2[C@@H](C(=O)NCCCN(C)C)[C@@H]1c1ccc(CO)cc1,1.21 (inactive),-0.552,2.02 (inactive),-0.141 (inactive),0.445 (inactive),-0.583 (inactive),0.506,0.676 (inactive),-0.436 (inactive),-2.04,1.29,0.608,1.07,0.376,0.0552,3.31,0.629 (inactive),0.262,0.325,0.997 (inactive)
[N-]=[N+]=NCc1ccccc1C[C@]1(C(=O)N2CCCCC2)N=C(c2ccc(OCCCO)cc2)O[C@H]1c1ccccc1,0.74 (inactive),0.118,20.4 (active),5.49 (inactive),3.48 (inactive),2.04 (inactive),1.38,-1.16 (inactive),-0.0602 (inactive),-0.924,-0.888,0.252,-0.923,-2.59,-4.27,0.117,0.845 (inactive),-1.14,-2.38,-0.136 (inactive)
C=CCC(OC(C)=O)[C@@H]1[C@@H](N(Cc2cccc3ccccc23)C(=O)c2ccc(C)cc2)c2cc(OCCCO)ccc2N1C(=O)c1ccc2ccccc2n1 (stereo not given in full),2.18 (inactive),0.0009,1.83 (inactive),-0.623 (inactive),-1.16 (inactive),-1.37 (inactive),1.62,-0.604 (inactive),0.807 (inactive),2.44,0.375,0.694,1.14,0.823,-0.473,2.11,0.199 (inactive),0.187,-1.25,0.34 (inactive)
COCCOC(=O)N1C(=O)[C@@]2(c3cc(C#CC4=CCCCC4)ccc31)[C@H](C(=O)N1CCN(c3ncccn3)CC1)[C@H]1C(=O)O[C@H](c3ccccc3)[C@H](c3ccccc3)N1[C@@H]2c1ccccc1OCCO,2.23 (inactive),0.297,1.65 (inactive),0.256 (inactive),-0.634 (inactive),-0.227 (inactive),2.05,-0.241 (inactive),-2.24 (inactive),-3.12,-0.793,1.36,-0.435,-1.24,-1.88,-0.0311,10.6 (active),-0.645,-1.47,0.738 (inactive)
C[C@@H](OCc1ccccc1)C1NC(=O)[C@@]23C(=O)N[C@@H](Cc4ccccc4)C2[C@H](C)[C@@]2(C)O[C@H]2C3/C=C/C/C=C\CNC(=O)[C@H](Cc2ccccc2)NC1=O (stereo not given in full),0.725 (inactive),-0.0544,1.18 (inactive),0.012 (inactive),0.526 (inactive),0.156 (inactive),0.858,0.487 (inactive),0.924 (inactive),0.349,0.247,0.854,0.235,-1.42,-2.1,0.637,-0.355 (inactive),-0.497,0.546,-0.792 (inactive)
COc1cccc(OC)c1C(=O)O[C@H]1[C@@H]2OC(=O)[C@H](Cc3cccc(Br)c3)C/C=C/C[C@@H](Cc3cccc(Br)c3)C(=O)O[C@H]2[C@@H](OC)O[C@@H]1CO,-0.899 (inactive),-0.0559,3.18 (inactive),-0.0392 (inactive),-1.53 (inactive),0.581 (inactive),0.0487,-0.443 (inactive),-0.0533 (inactive),0.955,-0.144,0.0726,-0.215,-2.6,-3.88,-3.42,-0.819 (inactive),-0.735,-0.211,-0.952 (inactive)
Cc1ccc(S(=O)(=O)N2[C@@H](c3ccccc3)C(C(=O)O)=CC[C@H]2c2ccc(C#N)cc2)cc1,-1.22 (inactive),0.114,4.02 (inactive),1.42 (inactive),1.6 (inactive),0.559 (inactive),-0.316,-0.229 (inactive),-1.62 (inactive),-1.54,-0.283,-0.287,-0.187,-0.44,-0.471,-0.556,-0.633 (inactive),-0.748,0.226,-0.748 (inactive)
